Screening data: PubChem BioAssay, National Center for Advancing Translational Sciences (NCATS)
Pf growth 96h = P. falciparum growth inhibition at 96 hour, primary screen for plastid delayed-death inhibitors | Potency, µM (doses to about 28.7 µM), most hits filed as inhibitors | hit rate 6.9% among 320,000 | P. falciparum luciferase reporter growth, 96 h
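Two-generation exposure (96 h) targets delayed-death phenotype. Reporter parasites carrying integrated firefly luciferase, in red cells at 2% hematocrit and 0.05% parasitemia final, kept at 37 C, 5% CO2; luminescence loss indicates inhibition.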
Pf growth 48h = P. falciparum growth inhibition at 48 hours (one generation); hit rate 5.9% among 310,000; P. falciparum luciferase growth in erythrocytes, 48 h; Potency, µM (top dose mostly 28.7 µM), actives largely listed as inhibitors
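Compounds are pin-transferred into medium, infected erythrocytes (2% hematocrit, 0.1% parasitemia final) are added, and plates sit one parasite generation at 37 C in 5% CO2. Detection reagent is then added and luminescence measured.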
CHX counter = affects cycloheximide protein synthesis inhibition readout, counter-screen; cell reporter, cycloheximide protein synthesis inhibition counterscreen; max response, %; hit rate 12% among 300,000; in the data active means max response mostly above about 13%, no sharp cut-off; inactive means mostly below about 14%; further: read at 38.3 µM for the half of the compounds with a filed dose
LmPK inhibitor = LmPK (Leishmania mexicana) enzyme inhibition; purified LmPK, Kinase-Glo ATP luminescence, 1 h; Q27686; AID 1721; hit rate 0.37% among 290,000; Potency, µM (highest dose often 57.5 µM), actives largely listed as inhibitors
Target sequence (Q27686 whole entry, looked up): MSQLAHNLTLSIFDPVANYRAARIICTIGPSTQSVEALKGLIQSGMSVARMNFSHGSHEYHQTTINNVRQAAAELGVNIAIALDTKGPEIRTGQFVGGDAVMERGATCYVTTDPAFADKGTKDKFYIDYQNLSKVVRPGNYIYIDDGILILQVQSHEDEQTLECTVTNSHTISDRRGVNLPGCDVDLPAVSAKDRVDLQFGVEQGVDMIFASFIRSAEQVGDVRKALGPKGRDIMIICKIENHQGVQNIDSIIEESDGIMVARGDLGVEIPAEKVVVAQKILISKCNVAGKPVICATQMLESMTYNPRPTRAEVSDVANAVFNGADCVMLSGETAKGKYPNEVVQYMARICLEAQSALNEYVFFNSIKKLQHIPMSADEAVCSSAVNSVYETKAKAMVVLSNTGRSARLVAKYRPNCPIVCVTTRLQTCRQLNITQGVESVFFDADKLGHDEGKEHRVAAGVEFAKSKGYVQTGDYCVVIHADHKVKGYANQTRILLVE
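Kinase-Glo luminescence read after 1 h RT reaction of 0.1 nM LmPK with 0.5 mM PEP and 0.1 mM ADP. Activity scaled between uninhibited and enzyme-free controls.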
Shiga inhibitor = blocks Shiga toxin action in Vero cells. hit rate 9.2% among 290,000. inhibition, % at 38.7 µM. Vero cells, Shiga toxin protein synthesis inhibition reporter; in the data active means inhibition mostly above about 28%, no sharp cut-off; inactive means mostly below about 43%
Large screens that a line does not name were inactive. A selection: hits, their analogues and other compounds. The true share with any hit is near 22%. Unless noted, the call rests on the fitted dose curve; in most records, active means well fitted inhibition curve with a large enough effect; inconclusive means small, poorly fitted or top-dose-only effect, or another doubt; inactive means no such curve, though single readings can be large or run the other way.

Cc1ccc(C(=O)CCC(=O)Nc2cccc(C(F)(F)F)c2)cc1	none
O=C1COc2ccccc2N1Cc1ccc(Cl)cc1	none
CCCCn1nnc(NC(=O)c2ccc(-c3cccc(Cl)c3)o2)n1	CHX counter 32.5, Shiga inhibitor 67.9
Cc1ccc(CNC(=O)CCn2cc(-c3ccc(C)cc3)nc2CCN)cc1	Pf growth 96h inconclusive, Pf growth 48h 12µM (no result: CHX counter, LmPK inhibitor, Shiga inhibitor)
O=C(NC(=S)Nc1ccc(N2CCOCC2)cc1)c1cccc(Cl)c1Cl	none
O=C(CCNS(=O)(=O)c1c(Cl)cccc1Cl)OCC(=O)c1ccccc1	none
CCCCNC(=O)/C=C/c1cccs1	CHX counter 33, Shiga inhibitor 48
COc1cccc(NC(=O)CN(C)C(=O)CC2CCCCC2)c1	none (no result: CHX counter, LmPK inhibitor, Shiga inhibitor)
O=C(NCCO)c1ccc(CSc2nc3ccccc3[nH]2)cc1	CHX counter 17.4
Cc1ccc(Nc2nc(N)nc(CN3CCN(Cc4ccc5c(c4)OCO5)CC3)n2)cc1	Pf growth 48h 10µM (no result: Pf growth 96h)
Nc1ccc2oc(-c3ccccc3Cl)nc2c1	CHX counter 21, LmPK inhibitor inconclusive, Shiga inhibitor 36
COc1ccc(NC(=S)NCc2ccco2)c(OC)c1	none (no result: Pf growth 48h)
Nc1ccccc1N=Cc1ccc(-c2cccc(Cl)c2)o1	Pf growth 96h inconclusive, Pf growth 48h 10µM, CHX counter 29, Shiga inhibitor 76
O=C(NCc1ccccn1)Nc1cccc(Cl)c1	Pf growth 96h inconclusive, CHX counter 29, Shiga inhibitor 43 (no result: Pf growth 48h)
COc1ccc(Cl)cc1S(=O)(=O)N1CCCC(C(=O)NCc2ccccn2)C1 (centres undefined)	Pf growth 48h inconclusive (no result: CHX counter, LmPK inhibitor, Shiga inhibitor)
CCN(CC)c1ccc([C@H]2[C@@H]3CCCC[C@]3(O)CCN2CC(=O)NCc2ccco2)cc1	Pf growth 96h inconclusive, Pf growth 48h 10µM
CN(C)/C=C/C(=O)c1ccc2noc(-c3cccc(F)c3)c2c1	Pf growth 96h inconclusive
c1ccc(CCNc2nc(-c3ccccn3)nc3ccccc23)cc1	Pf growth 96h 1.65µM, Pf growth 48h 1.04µM
COc1cc2nc(C3CCC3)nc(N3CCN(c4ccccc4OC)CC3)c2cc1OC	Pf growth 96h inconclusive, Pf growth 48h 13µM
COCC1CCN(Cc2c(C(=O)N3CCc4ccccc4C3)nc3ccc(Cl)cn23)C1 (centres undefined)	Pf growth 96h inconclusive, Pf growth 48h inconclusive
CC1CCC(NC(=O)CCN2C(=O)C3C4C=CC(C4)C3C2=O)CC1 (centres undefined)	none
O=S(=O)(c1cccc(NC(=S)Nc2ccc(Br)cc2Cl)c1)N1CCOCC1	Pf growth 48h inconclusive
Cc1cc(=O)oc2c3c(cc(OCC(=O)NC(Cc4ccc(Cl)cc4)C(=O)O)c12)OC(C)(C)CC3 (centres undefined)	Pf growth 96h inconclusive
COc1cccc(Nc2nc(Nc3ccc(Cl)c(C(=O)O)c3)nc(C)c2[N+](=O)[O-])c1	none (no result: CHX counter, LmPK inhibitor, Shiga inhibitor)
CC1CN(C(=S)Nc2ccccc2C(F)(F)F)CC(C)O1 (centres undefined)	none
CC1Cc2nc(SCC(=O)Nc3ccc4c(c3)OCO4)n(Cc3ccccc3)c(=O)c2S1 (centres undefined)	Pf growth 48h 2.3µM, CHX counter 56, Shiga inhibitor 83
COc1ccc(NC(=O)CCN2C(=O)C3C4C=CC(C4)C3C2=O)cc1 (centres undefined)	none
O=C(NCCOc1ccccc1)c1ccccc1[N+](=O)[O-]	Pf growth 96h inconclusive, Pf growth 48h inconclusive
CC(=O)Nc1nc(C)c(-c2csc(Nc3cccc([N+](=O)[O-])c3)n2)s1	Pf growth 96h 0.828µM (no result: Pf growth 48h)
CC(CCc1ccccc1)NC(=O)C(C)OC(=O)c1ccco1 (centres undefined)	Pf growth 48h inconclusive (no result: CHX counter, LmPK inhibitor, Shiga inhibitor)
COc1ccc(CCN2C(=O)CC(Cc3ccccc3)C2=O)cc1OC (centres undefined)	none
COc1ccc(/C=C/C(=O)OCC(=O)Nc2cc(S(=O)(=O)N(C)C)ccc2Cl)cc1	CHX counter 12.8, Shiga inhibitor 58.4
Oc1ccc(-c2nc(-c3ccc(O)c(O)c3)cs2)cc1	Pf growth 48h inconclusive, Shiga inhibitor 94.1
Cc1noc(C)c1C(=O)Nc1nc(-c2cccs2)cs1	none (no result: CHX counter, LmPK inhibitor, Shiga inhibitor)
CCOC(=O)[C@@H]1[C@H]2COc3ccc(Br)cc3[C@@H]2N2C(=O)N(c3ccc(C(F)(F)F)cc3)C(=O)[C@]12C	Pf growth 96h inconclusive, Pf growth 48h inconclusive
CC(=O)c1ccccc1NS(=O)(=O)c1ccc2c(c1)CC(=O)N2	Pf growth 96h 4.7µM, Pf growth 48h inconclusive (no result: CHX counter, LmPK inhibitor, Shiga inhibitor)
Cc1cc(C(=O)COC(=O)c2ccc[nH]c2=O)c(C)n1-c1ccc(Br)cc1	CHX counter 48.1, Shiga inhibitor 27.4
COc1ccc(C(C)=O)cc1CSc1nnc(Nc2ccc(C)cc2)s1	Pf growth 96h inconclusive, Pf growth 48h inconclusive
CC1(C(=O)NCCOc2ccccc2Cl)CC1(Cl)Cl (centres undefined)	Pf growth 96h inconclusive
Cc1cc(OCC(=O)OCC(=O)NCCN2C(=O)CSC2=O)ccc1Cl	none (no result: CHX counter, LmPK inhibitor, Shiga inhibitor)
CCC1Oc2ccc(C)cc2N(CC(=O)N(Cc2ccncc2)Cc2ccco2)C1=O (centres undefined)	Pf growth 48h 12µM
COCCN(CC(=O)Nc1cccc(C)c1C)C(=O)c1cc(-c2ccncc2)nc2ccccc12	Pf growth 96h 8.28µM, Pf growth 48h 10.4µM (no result: CHX counter, LmPK inhibitor, Shiga inhibitor)
COc1cccc(NC(=O)c2oc3ccccc3c2NC(=O)c2ccc3c(c2)OCO3)c1	none
CCOc1ccc(OCCSc2nnnn2-c2ccccc2)cc1	none (no result: Pf growth 96h)
CC(Cn1cncn1)C(=O)N1CCN(S(=O)(=O)c2ccccc2)CC1 (centres undefined)	none
O=C(C1=C[C@H](c2ccccc2)C[C@H](OCc2ccc(CO)cc2)O1)N1CCN(Cc2ccc3c(c2)OCO3)CC1	Pf growth 96h 13µM, Pf growth 48h inconclusive
COc1cccc(-c2nn(-c3ccc(C)cc3)cc2C(=O)N2CCc3cc(OC)c(OC)cc3C2)c1	Pf growth 96h inconclusive, Pf growth 48h 9.28µM (no result: CHX counter, LmPK inhibitor, Shiga inhibitor)
O=C(O)c1cccc2c1C(=O)c1ccccc1C2=O	none
CCN(CC)c1cc(C)c2cc(NC(=O)c3ccccc3F)ccc2n1	Pf growth 96h inconclusive, Pf growth 48h 10.4µM, CHX counter 16.3
Cc1ccc(C)c(NC(=S)Nc2cccc3cnccc23)c1	Pf growth 96h 9.28µM, Pf growth 48h inconclusive
CCOC(=O)C1CCCN(C(=O)c2cc(-c3ccc(C)cc3)nc3ccccc23)C1 (centres undefined)	none
CCCC/C(=N\NC(=O)c1ccc(Br)o1)c1ccccc1	Pf growth 96h inconclusive, Pf growth 48h inconclusive, CHX counter 32, Shiga inhibitor 46
CC1=C(C(=O)Nc2ccccn2)C(c2ccc(Cl)cc2)NC(=S)N1 (centres undefined)	CHX counter 46, Shiga inhibitor 72
CCN(CC)c1ccc(C2C3CCCCC3(O)CCN2C(=O)c2cccs2)cc1 (centres undefined)	Pf growth 96h 12µM, Pf growth 48h inconclusive
N#Cc1cc2c(=O)n3ccccc3nc2n(-c2ccccc2Cl)c1=O	none
O=C(c1ccc([N+](=O)[O-])s1)N1CCN(c2ccc(C(F)(F)F)cn2)CC1	Pf growth 96h 3.29µM, Pf growth 48h inconclusive
CCC(O)CNC(=O)CCc1nnc(C2(c3ccc(Cl)cc3)CCC2)o1 (centres undefined)	none
O=C(/C=C/c1ccc2c(c1)OCO2)N1CCN(c2ccc(Cl)cc2)CC1	none
COc1ccc2c(c1)C1(C)CC(C)(C)N2C(=O)N1c1ccccc1 (centres undefined)	Pf growth 96h 10µM, Pf growth 48h inconclusive
CN1C(=O)C(=Cc2ccccc2OCc2ccc(Cl)cc2)C(=O)N(C)C1=O	Pf growth 96h 1.04µM
Cc1nc2ccccn2c1-c1csc(NCc2ccco2)n1	CHX counter 15.1 (no result: Pf growth 96h)
CC(C)c1ccc(N(CC(=O)NCc2cccnc2)S(=O)(=O)c2ccccc2)cc1	none
Nc1ccc(-c2nc3c(Cl)c(N)ccc3[nH]2)cc1	Pf growth 96h inconclusive, LmPK inhibitor inconclusive, Shiga inhibitor 78
OCC1C2c3ccccc3C(c3ccccc32)C1CO (centres undefined)	none
